Experimental data as given in PubChem BioAssay (NCATS).
Where “and” joins values, the source holds several entries; their conditions need not be identical. Identical values can stand only once. Results filed as inconclusive are left out. Values without a mark were called inactive. Calls of active or inactive are those of the source. The call rests on the fitted dose curve; in most records, active means well fitted inhibition curve with a large enough effect; inconclusive means small, poorly fitted or top-dose-only effect; inactive means flat fitted curve, though single readings scatter.

Test system: not listed separately
Assay: qHTS profiling for inhibitors of Plasmodium falciparum proliferation (AID 504749); further: nearly all actives have a fitted effect of over 60% in size;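 on activity, negative = inhibition: 0% = DMSO vehicle and full inhibition = artemisinin control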
Settings: P. falciparum in erythrocytes, SYBR Green DNA, 72 h; at 28.7 µM (top of the series); parasite line B
Method in brief: (§1)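 Infected RBCs, 0.3% parasitemia/2.5% Hct final; cpd 72 h, 37 C, 5% CO2; lysis buffer with saponin/triton/SYBR Green I, o/n RT dark; FI 485/535; norm. to artemisinin (0.29 uM) and DMSO.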
Potency means the concentration at half of the fitted maximal effect.

Row | Compound | activity, negative = inhibition [%]
1 | O=C1C2CC=CCC2C(=O)N1SC(Cl)(Cl)Cl (stereo not given) | 5.29
2 | c1cc2c(c(NC3=NCCN3)c1)CCCC2 | -7.85
3 | CCCC(=O)OC(C(Cl)(Cl)Cl)P(=O)(OC)OC (stereo not given) | -35.8
4 | CNC(C)C(O)c1ccc(O)cc1 (stereo not given) | -1.7
5 | Clc1ccc(C2(Cn3cncn3)OCCO2)c(Cl)c1 | -7.5
6 | CCN(CC)C(=O)/C(Cl)=C(\C)OP(=O)(OC)OC | 3.3
7 | CC1CCC(C(C)C)C(OC(=O)c2ccccc2N)C1 (stereo not given) | -19.4
8 | CC(=O)O[C@H]1CC[C@H]2[C@@H]3CCC4=CC(=O)CCC4=C3C=C[C@]12C | 0.383
9 | O=C(NC(=O)c1c(F)cccc1F)Nc1ccc(Cl)c(Oc2ncc(C(F)(F)F)cc2Cl)c1 | -1.85
10 | CCCCCCCCOC(=O)c1ccccc1C(=O)OCCCCCCCC | -23.5
11 | O=C1CN=C(c2ccccc2)c2cc(Cl)ccc2N1CC1CC1 | -9.8
12 | c1ccc2cc(CC3=NCCN3)ccc2c1 | -0.535
13 | c1ccc2sc(SNC3CCCCC3)nc2c1 | 2.42
14 | O=C1CN(O)C(c2ccccc2)=c2cc(Cl)ccc2=N1 | 1.2
15 | CC12NC(Cc3ccccc31)c1ccccc12 (stereo not given) | 6.66
16 | CCCC(C)(COC(N)=O)COC(=O)NC1CC1 (stereo not given) | 1.21
17 | CCOP(=O)(OCC)O/C(=C/Cl)c1ccc(Cl)cc1Cl | -21.8
18 | O=Cc1ccco1 | 9.74
19 | O=C/C=C/c1ccccc1 | -11
20 | OC(c1ccccc1)(c1ccccc1)C1CN2CCC1CC2 (stereo not given) | -0.359

Test system: 3D7
Assay: as above
Settings: P. falciparum in erythrocytes, SYBR Green DNA, 72 h; series mostly up to 28.7 µM
Method in brief: as §1

Row | Compound | Potency
21 | O=C1C2CC=CCC2C(=O)N1SC(Cl)(Cl)Cl (stereo not given) | inactive
22 | c1cc2c(c(NC3=NCCN3)c1)CCCC2 | inactive
23 | CNC(C)C(O)c1ccc(O)cc1 (stereo not given) | inactive
24 | Clc1ccc(C2(Cn3cncn3)OCCO2)c(Cl)c1 | inactive
25 | CCN(CC)C(=O)/C(Cl)=C(\C)OP(=O)(OC)OC | inactive
26 | CC1CCC(C(C)C)C(OC(=O)c2ccccc2N)C1 (stereo not given) | inactive
27 | CC(=O)O[C@H]1CC[C@H]2[C@@H]3CCC4=CC(=O)CCC4=C3C=C[C@]12C | inactive
28 | O=C(NC(=O)c1c(F)cccc1F)Nc1ccc(Cl)c(Oc2ncc(C(F)(F)F)cc2Cl)c1 | inactive
29 | CCCCCCCCOC(=O)c1ccccc1C(=O)OCCCCCCCC | inactive
30 | c1ccc2cc(CC3=NCCN3)ccc2c1 | inactive
31 | c1ccc2sc(SNC3CCCCC3)nc2c1 | inactive
32 | O=C1CN(O)C(c2ccccc2)=c2cc(Cl)ccc2=N1 | inactive
33 | CC12NC(Cc3ccccc31)c1ccccc12 (stereo not given) | inactive
34 | CCCC(C)(COC(N)=O)COC(=O)NC1CC1 (stereo not given) | inactive
35 | CCOP(=O)(OCC)O/C(=C/Cl)c1ccc(Cl)cc1Cl | inactive
36 | O=Cc1ccco1 | inactive
37 | O=C/C=C/c1ccccc1 | inactive
38 | OC(c1ccccc1)(c1ccccc1)C1CN2CCC1CC2 (stereo not given) | inactive
39 | CC(C)(C)c1cc(O)ccc1O | 2.24 µM (active)
40 | C/C(=C\c1csc(C)n1)[C@@H]1C[C@@H]2O[C@]2(C)CCC[C@H](C)[C@H](O)[C@@H](C)C(=O)C(C)(C)[C@@H](O)CC(=O)O1 | 0.0032 µM (active)
41 | CCC(=O)O[C@@](Cc1ccccc1)(c1ccccc1)[C@@H](C)CN(C)C | inactive

Test system: 7G8
Assay: as above
Settings: P. falciparum in erythrocytes, SYBR Green DNA, 72 h; series mostly up to 28.7 µM
Method in brief: as §1

Row | Compound | Potency
42 | CNC(C)C(O)c1ccc(O)cc1 (stereo not given) | inactive
43 | O=Cc1ccco1 | inactive
44 | O=C/C=C/c1ccccc1 | inactive
45 | CC(C)(C)c1cc(O)ccc1O | 3.16 µM (active) and 2.82 µM (active)
